Inconclusive results are not listed. A call without a number means that no potency is given here. The source made the active and inactive calls. Calls follow the shape of the dose curve; as a rule, active = well fitted curve in the direction sought with a large enough effect; inconclusive = small, poorly fitted or top-dose-only effect, or another doubt; inactive = no such curve, though single readings can be large; an effect the other way counts as inactive or inconclusive.
Key:
[1] = molecular target: Ubiquitin carboxyl-terminal hydrolase 1 (Homo sapiens) (UniProt O94782); assay: Inhibitors of USP1/UAF1: Pilot qHTS (AID 504865);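 also: rhodamine fluorescence freed from ubiquitin-rhodamine substrate followed over time; top concentration of the series differs between compounds; nearly all actives have a fitted effect of over 35% in size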
Sequence of Ubiquitin carboxyl-terminal hydrolase 1 (Homo sapiens) (O94782 whole entry, looked up): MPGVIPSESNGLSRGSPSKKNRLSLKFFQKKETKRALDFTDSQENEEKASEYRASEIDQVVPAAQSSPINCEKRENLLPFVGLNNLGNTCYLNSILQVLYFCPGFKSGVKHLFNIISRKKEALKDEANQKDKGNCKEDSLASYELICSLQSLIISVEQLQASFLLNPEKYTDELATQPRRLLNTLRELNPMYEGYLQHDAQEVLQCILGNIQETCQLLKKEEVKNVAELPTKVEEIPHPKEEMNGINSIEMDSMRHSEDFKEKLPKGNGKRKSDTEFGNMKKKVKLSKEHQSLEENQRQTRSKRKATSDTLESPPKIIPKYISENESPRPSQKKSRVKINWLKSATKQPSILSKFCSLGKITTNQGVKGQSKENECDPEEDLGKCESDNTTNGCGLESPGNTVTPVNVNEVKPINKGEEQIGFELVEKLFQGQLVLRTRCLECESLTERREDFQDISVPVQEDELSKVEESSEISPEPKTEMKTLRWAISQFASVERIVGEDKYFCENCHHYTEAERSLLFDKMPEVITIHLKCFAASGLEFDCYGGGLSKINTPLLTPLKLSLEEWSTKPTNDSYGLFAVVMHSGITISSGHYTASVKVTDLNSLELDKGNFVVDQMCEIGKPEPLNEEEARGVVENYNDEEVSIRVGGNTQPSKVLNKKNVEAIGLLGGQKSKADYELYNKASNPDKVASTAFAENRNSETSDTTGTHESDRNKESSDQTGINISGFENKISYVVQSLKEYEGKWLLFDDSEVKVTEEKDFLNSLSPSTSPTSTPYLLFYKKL
In short: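 In 50mM HEPES pH 7.8 containing 0.5mM EDTA, 1mM TCEP, 0.1 mg/ml BSA and 0.01% Tween-20, 1nM USP1/UAF1 is exposed to compound for 15 min, then Ub-Rho (150nM final) is added and fluorescence is read over time.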

[2] = molecular target: Luciferin 4-monooxygenase (Photinus pyralis) (UniProt P08659); assay: Biochemical firefly luciferase enzyme assay for NPC (AID 624030);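 also: purified P. pyralis luciferase at 10 nM with luciferin and ATP substrate; nearly all actives have a fitted effect of over 70% in size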
Sequence of Luciferin 4-monooxygenase (Photinus pyralis) (P08659 whole entry, looked up): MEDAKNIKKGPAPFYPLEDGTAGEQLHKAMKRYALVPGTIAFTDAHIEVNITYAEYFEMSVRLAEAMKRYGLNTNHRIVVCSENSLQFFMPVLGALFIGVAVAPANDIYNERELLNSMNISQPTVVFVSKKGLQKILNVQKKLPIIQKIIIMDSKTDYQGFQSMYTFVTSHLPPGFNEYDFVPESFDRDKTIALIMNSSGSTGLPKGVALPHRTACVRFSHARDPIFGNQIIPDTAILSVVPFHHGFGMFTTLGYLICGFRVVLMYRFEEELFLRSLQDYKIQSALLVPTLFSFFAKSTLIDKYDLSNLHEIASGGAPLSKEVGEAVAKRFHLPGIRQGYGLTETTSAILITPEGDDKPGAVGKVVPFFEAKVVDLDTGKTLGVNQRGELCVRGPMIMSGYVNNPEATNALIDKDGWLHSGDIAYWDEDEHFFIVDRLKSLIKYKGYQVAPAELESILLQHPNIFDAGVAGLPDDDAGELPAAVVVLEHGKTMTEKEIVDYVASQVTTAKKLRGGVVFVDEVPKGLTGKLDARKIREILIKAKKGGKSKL
In short: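 Counter-screen for direct inhibition of the luciferase enzyme by approved-drug library compounds, run at 10 nM enzyme in 50 mM Tris acetate (final). Luminescence was read within 5 min of enzyme-buffer addition and normalized to PTC124 versus DMSO (0%).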

DFO2036 = assay: qHTS profiling for inhibitors of Plasmodium falciparum proliferation (AID 504749); also: nearly all actives have a fitted effect of over 60% in size; also: potency is read from the fitted curve at half-maximal effect; details: P. falciparum in erythrocytes, SYBR Green DNA, 72 h; series mostly up to 28.7 µM
In short: (§1)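 Fluorescence of SYBR Green-bound parasite DNA, read at 485/535 nm, served as the growth measure. Infected erythrocytes were cultured with compound 72 h; artemisinin (0.29 uM) and DMSO wells defined the normalization range.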

DIV14 = assay: as above; details: P. falciparum in erythrocytes, SYBR Green DNA, 72 h; series mostly up to 28.7 µM
In short: as §1

W2 = assay: as above; details: P. falciparum in erythrocytes, SYBR Green DNA, 72 h; series mostly up to 28.7 µM
In short: as §1

[3] = S16 Schwann cell PMP22 intronic element firefly luciferase assay (AID 624032); also: nearly all actives have a fitted effect of over 30% in size; also: potency is read from the fitted curve at half-maximal effect
In short: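 Rat S16 Schwann cells stably carrying a PMP22 intronic element-driven Fluc reporter were seeded overnight, then exposed to compounds for 24 h at 37 °C. Luminescence was normalized to PTC124 (positive control) and DMSO (0% activity).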

[4] = Confirmation and Secondary Assay for Modulators of Hemoglobin Beta Chain Splicing at IVS2 654 locus (AID 910);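 also: per-well total GFP intensity by laser scanning cytometry after 2-day treatment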
In short: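 HeLa cells stably carrying EGFP interrupted by mutant beta-globin IVS2-654 intron (CMV-driven) were treated with compound for 2 days at 37C; corrected splicing was scored as total peak GFP intensity per well (488 nm excitation, 500-520 nm emission).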

[5] = molecular target: Cytochrome P450 3A4 (Homo sapiens) (UniProt P08684); assay: qHTS Assay for Inhibitors and Substrates of Cytochrome P450 3A4 (AID 884); also: nearly all actives have a fitted effect of over 50% in size
Sequence of Cytochrome P450 3A4 (Homo sapiens) (P08684 whole entry, looked up): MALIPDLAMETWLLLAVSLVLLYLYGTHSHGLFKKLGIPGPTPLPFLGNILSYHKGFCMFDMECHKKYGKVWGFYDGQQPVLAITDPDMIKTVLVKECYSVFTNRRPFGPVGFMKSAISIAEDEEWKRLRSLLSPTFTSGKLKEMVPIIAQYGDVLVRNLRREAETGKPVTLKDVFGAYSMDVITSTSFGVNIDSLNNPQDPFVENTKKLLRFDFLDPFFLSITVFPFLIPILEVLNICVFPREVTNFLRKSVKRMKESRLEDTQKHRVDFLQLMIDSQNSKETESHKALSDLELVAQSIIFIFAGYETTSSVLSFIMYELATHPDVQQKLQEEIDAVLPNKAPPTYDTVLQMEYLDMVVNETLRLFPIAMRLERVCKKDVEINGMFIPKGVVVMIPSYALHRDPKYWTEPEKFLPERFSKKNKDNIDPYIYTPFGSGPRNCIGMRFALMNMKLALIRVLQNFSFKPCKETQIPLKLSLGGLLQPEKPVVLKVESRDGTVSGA
In short: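 Luminescent readout of luciferin produced by CYP3A4 (20 nM) dealkylation of Luciferin-PPXE, 25 uM (its KM). NADPH-driven reaction ran 60 min at RT after 10 min compound preincubation; data scaled to 57 uM ketoconazole as 100% inhibition.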

| SMILES | Potency [1] | Potency [2] | Potency (DFO2036) | Potency (DIV14) | Potency (W2) | Potency [3] | Potency [4] | Potency [5] |
| --- | --- | --- | --- | --- | --- | --- | --- | --- |
| O=C1[C@@H]2C[C@@H]3C[C@H]1C[C@@](O)(C3)C2 | inactive | inactive | inactive | inactive | inactive |  |  |  |
| CC(=O)NC1[C@H](O)C[C@@](O)(C(=O)O)O[C@H]1[C@H](O)[C@H](O)CO (stereo partly specified) | inactive | inactive | inactive | inactive | inactive | inactive |  |  |
| C=NC(C(=O)NC1C(=O)N2C1SC(C)(C)C2C(=O)O)c1ccccc1 (stereo unspecified) |  | inactive | inactive | inactive | inactive | inactive | inactive |  |
| CO[C@H]1OC2O[C@@]3(C)CC[C@H]4[C@H](C)CC[C@@H]([C@H]1C)[C@@]24OO3 (stereo partly specified) | inactive | inactive | 15.8 nM (active) | 10.7 nM (active) | 6 nM (active) | 3220 nM (active) |  |  |
| OC[C@@H]1O[C@](CO)(O[C@H]2O[C@H](CO)[C@@H](O)[C@H](O)[C@H]2O)[C@H](O)[C@H]1O | inactive | inactive | inactive | inactive | inactive |  |  |  |
| O=C1NC(=O)C2C3C=CC(C3)C12 (stereo unspecified) | inactive | inactive | inactive | inactive | inactive | inactive |  |  |
| CCCCCCCCCCCC(=O)OCC(O)C1OCC(O)C1O (stereo unspecified) |  | inactive | inactive | inactive | inactive | inactive |  |  |
| COc1cccc(OC)c1C(=O)NC1C(=O)N2C1SC(C)(C)C2C(=O)O (stereo unspecified) |  | inactive | inactive | inactive | inactive |  | inactive | inactive |
| C[C@]12CC[C@@H]3c4ccc(O)cc4CC[C@H]3[C@@H]1C[C@H](O)C2O (stereo partly specified) | inactive | inactive | inactive | inactive | inactive | inactive |  |  |
| CC[C@@]1(O)C[C@H](O[C@H]2C[C@@H](N(C)C)[C@@H](O[C@H]3C[C@@H](O)[C@@H](O[C@H]4CCC(=O)[C@@H](C)O4)[C@@H](C)O3)[C@@H](C)O2)c2c(cc3c(c2O)C(=O)c2c(O)cccc2C3=O)[C@H]1C(=O)OC |  | inactive | 178 nM (active) | 379 nM (active) | 151 nM (active) |  |  |  |
| CCCC[C@H](O)c1ccccc1 | inactive | inactive | inactive | inactive | inactive | inactive |  |  |
| CC(=O)OCC(=O)[C@@]1(O)CCC2C3CCC4=CC(=O)C=CC4(C)C3C(O)C[C@]21C (stereo partly specified) | inactive |  | inactive | inactive | inactive | inactive | inactive |  |
| OCC1O[C@@H](O[C@@H]2C(CO)OC(O)C(O)C2O)C(O)C(O)C1O (stereo partly specified) | inactive |  | inactive | inactive | inactive | inactive |  |  |
| NC[C@@H]1O[C@H](OC2[C@@H](CO)O[C@@H](OC3[C@H](O)[C@H](N)C[C@H](N)[C@H]3OC3O[C@H](CO)[C@@H](O)[C@H](O)[C@@H]3N)[C@H]2O)C(N)[C@H](O)[C@@H]1O (stereo partly specified) |  | inactive | inactive | inactive | inactive | inactive |  |  |
| CCC(C(=O)O)C1OC(C(C)C(O)C(C)C(=O)C(CC)C2OC3(C=CC(O)C4(CCC(C)(C5CCC(O)(CC)C(C)O5)O4)O3)C(C)CC2C)C(C)CC1C (stereo unspecified) | inactive | inactive | 126 nM (active) | 95.3 nM (active) |  | 102 nM (active) |  |  |
| CCN1CCN(C(=O)NC(C(=O)NC2C(=O)N3C(C(=O)O)=C(CSc4nnnn4C)CSC23)c2ccc(O)cc2)C(=O)C1=O (stereo unspecified) | inactive | inactive | inactive | inactive | inactive | inactive | inactive | inactive |
| O=C1CC[C@H](C(=O)N[C@@H]2C[C@H]2c2ccccc2)N1 | inactive |  | inactive | inactive | inactive | inactive |  |  |
| CC1OC(OC2CCC3(C)C(CCC4C3CC(O)C3(C)C(C5=CC(=O)OC5)CCC43O)C2)CC(O)C1OC1CC(O)C(OC2CC(O)C(OC3OC(CO)C(O)C(O)C3O)C(C)O2)C(C)O1 (stereo unspecified) | inactive |  | inactive | inactive | inactive | inactive |  |  |
| CC(c1ncncc1F)[C@](O)(Cn1cncn1)c1ccc(F)cc1F (stereo partly specified) | inactive | inactive | inactive | inactive | inactive | inactive |  |  |
| CO/N=C(/C(=O)N[C@@H]1C(=O)N2C(C(=O)O)=C(CSC(=O)c3ccco3)CSC12)c1csc(N)n1 (stereo partly specified) | inactive | inactive | inactive | inactive | inactive | inactive |  |  |
| Cc1onc(-c2c(F)cccc2Cl)c1C(=O)NC1C(=O)N2C1SC(C)(C)C2C(=O)O (stereo unspecified) | inactive | inactive |  | inactive | inactive | inactive |  |  |
| CC[C@H](C)[C@H]1O[C@]2(CC[C@@H]1C)C[C@@H]1C[C@@H](C/C=C(\C)[C@H](O[C@@H]3C[C@H](OC)[C@H](O[C@@H]4C[C@H](OC)[C@@H](O)[C@H](C)O4)[C@H](C)O3)[C@@H](C)/C=C/C=C3\CO[C@@H]4[C@H](O)C(C)=C[C@@H](C(=O)O1)[C@]34O)O2 |  |  | 794 nM (active) | 1690 nM (active) | 1690 nM (active) | 9070 nM (active) |  |  |
